Data taken from PubChem BioAssay (EPA / NIEHS).
Activity calls are given as the source filed them. Rule for the calls: active = hit-call score of the fitted dose curve at least 0.9, where 1 is the maximum; inactive = score below 0.9.

Legend:
[1] = read-out: TIMP metallopeptidase inhibitor 2 (TIMP2), TIMP2 (gene 7077); experiment: BSK_KF3CT_TIMP2: BioMAP Diversity Plus: KF3CT Assay for TIMP metallopeptidase inhibitor 2 (TIMP2) Biomarker Activity (AID 2283071); conditions: primary human keratinocytes with fibroblasts; actives raise or lower the signal
How it was run: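 Human primary keratinocyte/foreskin fibroblast co-culture dosed with chemical and sampled at 24 h. TIMP-2 levels quantified by ELISA; bidirectional fitting against DMSO negative control as baseline.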

[2] = read-out: Transforming growth factor beta 1 (TGFb1), TGFB1 (gene 7040); experiment: BSK_KF3CT_TGFb1: BioMAP Diversity Plus: KF3CT Assay for Transforming growth factor beta 1 (TGFb1) Biomarker Activity (AID 2283072); conditions: primary human keratinocytes with fibroblasts; actives raise or lower the signal
How it was run: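 Human keratinocyte plus foreskin fibroblast primary co-culture, dosed with chemical for 24 h. TGF-b1 quantified by ELISA. Activity fitted bidirectionally against DMSO negative control as baseline.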

[3] = read-out: C-C motif chemokine 2 (Homo sapiens) (UniProt P13500); experiment: BSK_KF3CT_MCP1: BioMAP Diversity Plus: KF3CT Assay for Monocyte Chemoattractant Protein 1 (MCP1/CCL2) Biomarker Activity (AID 2283073); conditions: primary human keratinocytes with fibroblasts; actives raise or lower the signal
How it was run: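 Keratinocytes and foreskin fibroblasts were co-cultured, dosed with chemical, and sampled 24 h later. MCP-1 was quantified by ELISA, and the endpoint was analyzed with bidirectional fitting using DMSO as negative control.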

[4] = read-out: urokinase plasminogen activator (uPA), PLAU (gene 5328); experiment: BSK_KF3CT_uPA: BioMAP Diversity Plus: KF3CT Assay for urokinase plasminogen activator (uPA) Biomarker Activity (AID 2283075); conditions: primary human keratinocytes with fibroblasts; actives raise or lower the signal
How it was run: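 ELISA readout of uPA, analyzed for signal gain or loss relative to DMSO, from a human primary keratinocyte–foreskin fibroblast co-culture measured 24 h after chemical treatment.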

CD40, CD40 (gene 958) [5] = experiment: BSK_LPS_CD40: BioMAP Diversity Plus: LPS Assay for CD40 Biomarker Activity (AID 2283076); conditions: primary human HUVEC with PBMC; actives raise or lower the signal
How it was run: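 CD40 signal, measured by ELISA, is fitted in both directions relative to DMSO vehicle. The system is an LPS-driven human vascular primary co-culture of endothelial cells and PBMC, sampled 24 h after compound addition.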

[6] = read-out: E-selectin (Homo sapiens) (UniProt P16581); experiment: BSK_LPS_Eselectin: BioMAP Diversity Plus: LPS Assay for Eselectin Biomarker Activity (AID 2283077); conditions: primary human HUVEC with PBMC; actives raise or lower the signal
How it was run: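 Signal of E-selectin, detected by ELISA, served as the endpoint; cells were umbilical vein endothelium with PBMC, read 24 h after treatment. DMSO defined baseline, and both increases and decreases were fitted.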

[7] = BSK_LPS_SRB: Viability Assessment in the BioMAP Diversity Plus: LPS Assay (AID 2283079); conditions: primary human HUVEC with PBMC;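 note: total protein by sulforhodamine B absorbance as a cytotoxicity measure; measured one day after compound addition; fitted in both directions against DMSO so loss or gain of signal counts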
How it was run: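 Overt cytotoxicity was gauged by sulforhodamine B total-protein staining in a primary human vascular endothelial and mononuclear cell co-culture 24 h post-dosing. Activity was fitted in both directions relative to DMSO.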

[8] = read-out: Interleukin-1 alpha (IL1a), IL1A (gene 3552); experiment: BSK_LPS_IL1a: BioMAP Diversity Plus: LPS Assay for Interleukin-1 alpha (IL1a) Biomarker Activity (AID 2283080); conditions: primary human HUVEC with PBMC; actives raise or lower the signal
How it was run: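 Measured: IL-1 alpha via ELISA at 24 h in LPS-activated human umbilical vein endothelium–PBMC co-culture. Baseline: DMSO, bidirectional fitting.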

[9] = read-out: Monocyte Chemoattractant Protein-1 (MCP1), CCL2 (gene 6347); experiment: BSK_LPS_MCP1: BioMAP Diversity Plus: LPS Assay for Monocyte Chemoattractant Protein-1 (MCP1) Biomarker Activity (AID 2283081); conditions: primary human HUVEC with PBMC; actives raise or lower the signal
How it was run: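 LPS-stimulated HUVEC/PBMC co-culture; chemical, 24 h; MCP-1 by ELISA; bidirectional fit vs DMSO; cytotoxicity via SRB (0.1% stain, 10% TCA fix, 560 nm) in parallel wells.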

[10] = BSK_LPS_PGE2: BioMAP Diversity Plus: LPS Assay for Prostaglandin E2 (PGE2) Biomarker Activity (AID 2283082); conditions: primary human HUVEC with PBMC; actives raise or lower the signal;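 for AC50: secreted prostaglandin E2 measured by ELISA in LPS-stimulated co-culture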
How it was run: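 HUVEC plus PBMC co-culture stimulated with LPS; secreted PGE2 quantified by ELISA 24 h after chemical dosing. Activity fitted bidirectionally against DMSO as negative control and baseline; parallel SRB total-protein staining served as cytotoxicity check.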

[11] = read-out: Macrophage colony-stimulating factor (MCSF), CSF1 (gene 1435); experiment: BSK_LPS_MCSF: BioMAP Diversity Plus: LPS Assay for Macrophage colony-stimulating factor (MCSF) Biomarker Activity (AID 2283083); conditions: primary human HUVEC with PBMC; actives raise or lower the signal
How it was run: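 Compound is added to a human vascular primary co-culture of umbilical vein endothelium and blood mononuclear cells. After 24 h, M-CSF is quantified by ELISA. Signal changes are fitted in both directions against DMSO.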

[12] = read-out: Tissue Factor, F3 (gene 2152); experiment: BSK_LPS_TissueFactor: BioMAP Diversity Plus: LPS Assay for Tissue Factor Biomarker Activity (AID 2283084); conditions: primary human HUVEC with PBMC; actives raise or lower the signal
How it was run: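 In this co-culture system of umbilical vein endothelium with PBMC, stimulated with LPS, cell-surface CD142 is detected by ELISA at 24 h. Endpoint values derive from bidirectional fitting, DMSO serving as baseline.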

[13] = read-out: Tumor necrosis factor (Homo sapiens) (UniProt P01375); experiment: BSK_LPS_TNFa: BioMAP Diversity Plus: LPS Assay for Tumour Necrosis Factor alpha (TNFa) Biomarker Activity (AID 2283085); conditions: primary human HUVEC with PBMC; actives raise or lower the signal
How it was run: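 Human umbilical vein endothelial cells co-cultured with PBMC were exposed to test chemical and TNFa measured by ELISA 24 h after dosing. Bidirectional curve fitting was done relative to DMSO as negative control and baseline.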

[14] = read-out: Vascular cell adhesion molecule 1 (VCAM1), VCAM1 (gene 7412); experiment: BSK_LPS_VCAM1: BioMAP Diversity Plus: LPS Assay for Vascular cell adhesion molecule 1 (VCAM1) Biomarker Activity (AID 2283086); conditions: primary human HUVEC with PBMC; actives raise or lower the signal
How it was run: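 Human umbilical vein endothelial cells co-cultured with peripheral blood mononuclear cells under LPS stimulation were exposed to test chemical for 24 h. VCAM-1 levels were then measured by ELISA, with bidirectional curve fitting relative to DMSO as negative control and baseline.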

CD38, CD38 (gene 952) = experiment: BSK_SAg_CD38: BioMAP Diversity Plus: SAg Assay for CD38 Biomarker Activity (AID 2283087); conditions: primary human HUVEC with PBMC; actives raise or lower the signal
How it was run: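 Fluorescence ELISA of cell-surface CD38 served as the read-out, with either increase or decrease fitted against DMSO controls. Cells were a human umbilical vein endothelium plus PBMC co-culture under SEB/TSST-1 stimulation, measured 24 h after dosing.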

CD40, CD40 (gene 958) [15] = experiment: BSK_SAg_CD40: BioMAP Diversity Plus: SAg Assay for CD40 Biomarker Activity (AID 2283088); conditions: primary human HUVEC with PBMC; actives raise or lower the signal
How it was run: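 Fluorescence ELISA read-out of CD40 from umbilical vein endothelium plus peripheral blood mononuclear cells, sampled 24 h after dosing. Values come from bidirectional curve fitting with DMSO as baseline.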

CD69, CD69 (gene 969) = experiment: BSK_SAg_CD69: BioMAP Diversity Plus: SAg Assay for CD69 Biomarker Activity (AID 2283089); conditions: primary human HUVEC with PBMC; actives raise or lower the signal;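 for AC50: cell surface CD69 protein quantified by ELISA with fluorescence detection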
How it was run: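 HUVEC co-cultured with PBMC were dosed with chemical, and CD69 was measured by ELISA with fluorescence read-out 24 h later. Bidirectional curve fitting used DMSO as negative control and activity baseline.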

[16] = read-out: Monocyte Chemoattractant Protein-1 (MCP1), CCL2 (gene 6347); experiment: BSK_SAg_MCP1: BioMAP Diversity Plus: SAg Assay for Monocyte Chemoattractant Protein-1 (MCP1) Biomarker Activity (AID 2283090); conditions: primary human HUVEC with PBMC; actives raise or lower the signal
How it was run: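 MCP-1 levels in the endothelial–PBMC SAg co-culture were quantified by ELISA at 24 h post-dosing; both increases and decreases versus DMSO scored. Cytotoxicity monitored by SRB total protein in parallel cultures.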

[17] = read-out: Interleukin-8 (IL8), CXCL8 (gene 3576); experiment: BSK_LPS_IL8: BioMAP Diversity Plus: LPS Assay for Interleukin-8 (IL8) Biomarker Activity (AID 2283078); conditions: primary human HUVEC with PBMC; actives raise or lower the signal
How it was run: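 Endothelial cells and PBMC from human donors are co-cultured, treated with chemicals and LPS, then assayed for IL-8 by ELISA after 24 h. Parallel SRB staining (0.1% SRB after 10% TCA fixation, 560 nm) flags cytotoxicity.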

Measured: AC50

Chain of Tumor necrosis factor (Homo sapiens) (P01375 whole entry, looked up): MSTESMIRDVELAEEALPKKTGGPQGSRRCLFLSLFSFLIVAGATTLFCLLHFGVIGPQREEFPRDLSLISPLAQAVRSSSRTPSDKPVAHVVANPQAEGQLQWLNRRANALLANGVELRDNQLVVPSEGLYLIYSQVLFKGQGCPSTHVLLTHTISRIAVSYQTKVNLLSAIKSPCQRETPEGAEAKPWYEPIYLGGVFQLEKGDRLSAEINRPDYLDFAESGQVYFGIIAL
Chain of E-selectin (Homo sapiens) (P16581 whole entry, looked up): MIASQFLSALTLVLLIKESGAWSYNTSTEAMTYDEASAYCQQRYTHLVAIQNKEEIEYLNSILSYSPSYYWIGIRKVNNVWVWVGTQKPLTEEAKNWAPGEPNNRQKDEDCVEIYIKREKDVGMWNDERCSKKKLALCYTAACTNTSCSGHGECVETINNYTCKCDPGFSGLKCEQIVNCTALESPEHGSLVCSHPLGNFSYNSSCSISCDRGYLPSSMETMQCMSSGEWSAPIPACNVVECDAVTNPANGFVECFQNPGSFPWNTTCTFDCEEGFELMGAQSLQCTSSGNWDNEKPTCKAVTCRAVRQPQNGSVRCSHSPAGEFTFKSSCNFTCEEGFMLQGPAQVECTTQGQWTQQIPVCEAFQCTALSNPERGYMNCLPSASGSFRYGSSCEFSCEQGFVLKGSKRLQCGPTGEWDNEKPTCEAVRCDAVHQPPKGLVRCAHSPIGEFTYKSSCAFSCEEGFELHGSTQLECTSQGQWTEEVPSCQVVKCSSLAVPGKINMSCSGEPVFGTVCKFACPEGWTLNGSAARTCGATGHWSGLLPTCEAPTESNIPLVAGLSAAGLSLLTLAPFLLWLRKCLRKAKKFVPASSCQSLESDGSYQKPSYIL

CCSC(=O)N1CCCCCC1
not listed: [17]
inactive: all other assays above

C=C(C)CN(CC)c1c([N+](=O)[O-])cc(C(F)(F)F)cc1[N+](=O)[O-]
active: CD40, CD40 (gene 958) [5] 20 µM | [13] 5.11 µM | [14] 20 µM | CD38, CD38 (gene 952) 33.7 µM
not listed: [6] | [17]
inactive: all other assays above

CCN(CC)c1nc(C)cc(OP(=S)(OC)OC)n1
active: CD40, CD40 (gene 958) [5] 19.5 µM | [11] 20 µM | [13] 6.51 µM | [14] 20 µM | CD38, CD38 (gene 952) 20 µM | CD40, CD40 (gene 958) [15] 20 µM | CD69, CD69 (gene 969) 3.97 µM
not listed: [6] | [17]
inactive: all other assays above

CS(=O)(=O)c1ccc(C(=O)C2C(=O)CCCC2=O)c([N+](=O)[O-])c1
not listed: [6] | [17]
inactive: all other assays above

COP(=O)(OC)O/C(C)=C/C(=O)N(C)C
active: [10] 17.3 µM
not listed: [6]
inactive: all other assays above

Cn1c(-c2ccccc2)cc(-c2ccccc2)[n+]1C
active: [1] 23.8 µM | [4] 12 µM | CD38, CD38 (gene 952) 2.68 µM | CD40, CD40 (gene 958) [15] 7.51 µM | CD69, CD69 (gene 969) 2.99 µM | [16] 5.52 µM
not listed: [6] | [17]
inactive: all other assays above

O=C(Nc1ccccc1-c1ccc(Cl)cc1)c1cccnc1Cl
active: [3] 843 nM
not listed: [17]
inactive: all other assays above
